This note sets out measurements from publication PMC7862700, “An all-to-all approach to the identification of sequence-specific readers for epigenetic DNA modifications on cytosine”.

What all share (assay): DAPPL (digital affinity profiling via proximity ligation, sequencing); 10 mM Tris-HCl pH 7.5, 50 mM NaCl, 1 mM DTT, 4% glycerol, room temperature, 30 min; GST-TFs on glutathione beads, 16-mer random dsDNA library, 0.1% formaldehyde crosslink after washing; high values mean tight binding
Common to all, as to details: protein: recombinant; tags: N-terminal GST; dsDNA, one strand shown

One test addresses T1, FLI1 (Homo sapiens, UniProt Q01543 1-452).
T1 sequence: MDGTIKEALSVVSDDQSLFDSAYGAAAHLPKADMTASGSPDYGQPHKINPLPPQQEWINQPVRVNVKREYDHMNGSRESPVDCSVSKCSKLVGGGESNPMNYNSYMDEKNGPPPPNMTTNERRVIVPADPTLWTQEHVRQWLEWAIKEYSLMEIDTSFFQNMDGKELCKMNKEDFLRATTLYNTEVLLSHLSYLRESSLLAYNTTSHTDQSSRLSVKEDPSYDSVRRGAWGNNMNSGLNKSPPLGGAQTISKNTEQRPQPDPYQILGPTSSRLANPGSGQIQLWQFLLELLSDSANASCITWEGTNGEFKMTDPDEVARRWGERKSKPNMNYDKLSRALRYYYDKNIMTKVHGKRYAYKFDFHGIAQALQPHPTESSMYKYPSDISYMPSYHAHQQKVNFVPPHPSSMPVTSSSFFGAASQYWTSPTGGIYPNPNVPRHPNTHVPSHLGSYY
An outline of the steps:
(§1)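 Human transcription factors fused to GST were expressed in yeast, captured on glutathione beads, given DNA barcodes and pooled with a GST-only negative control. Pools were incubated with 200 nmole of a 16-mer random double-stranded DNA library in Tris/NaCl/DTT/glycerol buffer at room temperature for 30 min. They were then washed, crosslinked with 0.1% formaldehyde, proximity-ligated (BsaI/T4 ligase, 1 h, 37 °C), PCR-amplified and sequenced on an Illumina NextSeq500. Binding signal is each 6-mer's read frequency for a factor divided by its frequency for the GST control.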

The target in another test is T2, ELK1 (Homo sapiens, UniProt P19419 1-428).
T2 sequence: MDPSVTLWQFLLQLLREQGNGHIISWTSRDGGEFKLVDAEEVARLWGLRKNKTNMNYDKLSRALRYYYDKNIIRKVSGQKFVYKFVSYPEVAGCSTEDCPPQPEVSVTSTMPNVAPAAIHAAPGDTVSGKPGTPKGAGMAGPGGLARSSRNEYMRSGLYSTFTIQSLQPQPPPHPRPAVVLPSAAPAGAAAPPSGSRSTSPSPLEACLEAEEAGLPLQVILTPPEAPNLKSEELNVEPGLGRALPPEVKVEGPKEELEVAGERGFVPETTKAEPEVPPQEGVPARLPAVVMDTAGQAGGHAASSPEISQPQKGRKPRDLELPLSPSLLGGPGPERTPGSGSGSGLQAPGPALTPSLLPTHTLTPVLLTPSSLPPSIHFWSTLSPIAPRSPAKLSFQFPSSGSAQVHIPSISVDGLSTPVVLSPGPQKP
The method in brief:
as §1

A further test addresses T3, GABPA (Homo sapiens, UniProt Q06546 1-454).
T3 sequence: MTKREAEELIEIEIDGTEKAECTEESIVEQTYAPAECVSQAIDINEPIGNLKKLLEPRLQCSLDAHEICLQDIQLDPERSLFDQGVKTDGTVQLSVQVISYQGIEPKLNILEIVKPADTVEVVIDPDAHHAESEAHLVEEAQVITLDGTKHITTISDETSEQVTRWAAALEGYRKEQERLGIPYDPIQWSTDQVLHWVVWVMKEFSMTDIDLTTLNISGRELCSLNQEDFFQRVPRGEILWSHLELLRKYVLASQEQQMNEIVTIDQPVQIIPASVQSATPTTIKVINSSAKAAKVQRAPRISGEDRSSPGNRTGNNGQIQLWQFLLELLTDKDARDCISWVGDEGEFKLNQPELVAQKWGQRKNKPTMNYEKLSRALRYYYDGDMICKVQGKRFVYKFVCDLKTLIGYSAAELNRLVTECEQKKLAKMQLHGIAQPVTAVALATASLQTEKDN
The method in brief:
as §1

The target of the next test is T4, ERG (Homo sapiens, UniProt P11308 1-479).
T4 sequence: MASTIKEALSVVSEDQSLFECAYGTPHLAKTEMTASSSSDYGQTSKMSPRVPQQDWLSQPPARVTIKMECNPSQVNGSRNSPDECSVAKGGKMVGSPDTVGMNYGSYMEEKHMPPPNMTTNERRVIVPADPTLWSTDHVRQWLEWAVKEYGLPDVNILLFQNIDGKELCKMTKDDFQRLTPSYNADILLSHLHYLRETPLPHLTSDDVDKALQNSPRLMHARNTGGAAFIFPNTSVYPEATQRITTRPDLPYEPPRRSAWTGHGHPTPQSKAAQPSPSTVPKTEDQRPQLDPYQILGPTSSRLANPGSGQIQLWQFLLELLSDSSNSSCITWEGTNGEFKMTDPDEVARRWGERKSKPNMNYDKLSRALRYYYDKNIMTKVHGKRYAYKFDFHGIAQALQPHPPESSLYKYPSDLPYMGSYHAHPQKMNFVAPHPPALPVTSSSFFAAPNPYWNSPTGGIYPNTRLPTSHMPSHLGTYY
An outline of the steps: as §1

The next test has as its target ELF1 (Homo sapiens, UniProt P32519 1-619). The method in brief: as §1
In a further test the target is T5, EHF (Homo sapiens, UniProt Q9NZC4 1-300).
T5 sequence: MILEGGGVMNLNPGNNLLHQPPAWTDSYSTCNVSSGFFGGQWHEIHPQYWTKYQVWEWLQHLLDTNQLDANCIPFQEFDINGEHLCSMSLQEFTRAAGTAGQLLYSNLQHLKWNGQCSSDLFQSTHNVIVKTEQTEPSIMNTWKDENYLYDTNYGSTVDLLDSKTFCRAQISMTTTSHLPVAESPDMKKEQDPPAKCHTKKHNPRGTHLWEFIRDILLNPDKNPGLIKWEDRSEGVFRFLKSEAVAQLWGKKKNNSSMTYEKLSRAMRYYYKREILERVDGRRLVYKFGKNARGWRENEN
An outline of the steps: as §1

A further test deals with SPIB (Homo sapiens, UniProt Q01892 1-262). The method in brief: as §1
Chain of SPIB (Q01892 whole entry): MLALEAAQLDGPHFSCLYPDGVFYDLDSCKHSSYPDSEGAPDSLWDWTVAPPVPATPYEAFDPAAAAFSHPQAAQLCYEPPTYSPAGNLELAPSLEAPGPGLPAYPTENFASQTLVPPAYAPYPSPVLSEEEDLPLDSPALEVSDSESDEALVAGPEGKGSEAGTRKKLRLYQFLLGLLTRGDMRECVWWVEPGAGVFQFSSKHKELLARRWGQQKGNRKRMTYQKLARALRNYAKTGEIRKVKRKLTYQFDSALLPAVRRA
The target of another test is T6, ELK3 (Homo sapiens, UniProt P41970 1-407).
T6 sequence: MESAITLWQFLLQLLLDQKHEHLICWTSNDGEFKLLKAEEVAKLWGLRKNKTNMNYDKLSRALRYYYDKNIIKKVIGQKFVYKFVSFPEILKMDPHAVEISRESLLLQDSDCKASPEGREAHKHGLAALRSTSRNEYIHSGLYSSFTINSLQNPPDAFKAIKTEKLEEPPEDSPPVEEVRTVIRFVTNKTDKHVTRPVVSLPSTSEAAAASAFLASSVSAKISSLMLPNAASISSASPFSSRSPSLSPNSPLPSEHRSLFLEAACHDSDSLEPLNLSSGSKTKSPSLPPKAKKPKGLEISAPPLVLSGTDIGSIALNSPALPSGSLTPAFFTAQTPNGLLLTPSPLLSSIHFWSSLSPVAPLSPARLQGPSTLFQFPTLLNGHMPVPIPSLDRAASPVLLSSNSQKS
An outline of the steps:
as §1

The next test has as its target T7, SPIC (Homo sapiens, UniProt Q8N5J4 1-248).
T7 sequence: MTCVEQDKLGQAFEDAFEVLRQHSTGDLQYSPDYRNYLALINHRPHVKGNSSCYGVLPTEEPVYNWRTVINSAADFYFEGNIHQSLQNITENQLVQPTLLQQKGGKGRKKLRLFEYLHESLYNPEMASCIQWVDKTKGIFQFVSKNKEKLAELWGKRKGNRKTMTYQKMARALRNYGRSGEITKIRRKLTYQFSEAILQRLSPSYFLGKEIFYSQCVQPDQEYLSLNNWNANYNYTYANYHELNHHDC
The method in brief:
as §1

The next test deals with ELF4 (Homo sapiens, UniProt Q99607 1-663). An outline of the steps: as §1
Chain of ELF4 (Q99607 whole entry): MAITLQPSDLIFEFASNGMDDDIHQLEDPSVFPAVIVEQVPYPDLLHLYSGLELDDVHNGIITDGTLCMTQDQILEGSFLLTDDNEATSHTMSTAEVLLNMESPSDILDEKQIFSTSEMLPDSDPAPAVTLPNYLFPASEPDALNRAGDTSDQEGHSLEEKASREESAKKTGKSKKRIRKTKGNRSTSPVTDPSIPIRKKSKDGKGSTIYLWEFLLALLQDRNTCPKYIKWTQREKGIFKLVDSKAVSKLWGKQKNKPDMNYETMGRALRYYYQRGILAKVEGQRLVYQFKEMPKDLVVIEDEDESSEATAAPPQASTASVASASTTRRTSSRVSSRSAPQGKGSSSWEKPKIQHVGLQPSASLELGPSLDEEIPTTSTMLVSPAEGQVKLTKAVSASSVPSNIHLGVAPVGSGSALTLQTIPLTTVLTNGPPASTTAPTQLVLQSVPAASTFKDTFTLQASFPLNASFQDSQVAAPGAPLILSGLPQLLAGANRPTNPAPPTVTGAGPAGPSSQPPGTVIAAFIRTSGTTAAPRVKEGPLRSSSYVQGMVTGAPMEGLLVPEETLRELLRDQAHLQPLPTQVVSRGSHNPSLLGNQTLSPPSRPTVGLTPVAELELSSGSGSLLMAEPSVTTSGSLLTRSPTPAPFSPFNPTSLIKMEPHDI
Another test has as its target T8, ELK4 (Homo sapiens, UniProt P28324-2 1-405).
T8 sequence: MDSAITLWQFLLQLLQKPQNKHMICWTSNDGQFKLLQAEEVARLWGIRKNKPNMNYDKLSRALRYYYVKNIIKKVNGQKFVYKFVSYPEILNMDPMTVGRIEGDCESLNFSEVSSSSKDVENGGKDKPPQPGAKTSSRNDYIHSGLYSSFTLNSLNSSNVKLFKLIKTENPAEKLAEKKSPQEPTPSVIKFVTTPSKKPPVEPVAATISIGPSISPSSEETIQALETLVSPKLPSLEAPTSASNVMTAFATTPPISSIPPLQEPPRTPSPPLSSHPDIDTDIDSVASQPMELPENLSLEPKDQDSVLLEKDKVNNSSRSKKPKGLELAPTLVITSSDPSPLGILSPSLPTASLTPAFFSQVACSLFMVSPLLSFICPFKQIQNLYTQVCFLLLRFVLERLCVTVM
An outline of the steps:
as §1

A further test addresses T9, ETV2 (Homo sapiens, UniProt O00321 1-342).
T9 sequence: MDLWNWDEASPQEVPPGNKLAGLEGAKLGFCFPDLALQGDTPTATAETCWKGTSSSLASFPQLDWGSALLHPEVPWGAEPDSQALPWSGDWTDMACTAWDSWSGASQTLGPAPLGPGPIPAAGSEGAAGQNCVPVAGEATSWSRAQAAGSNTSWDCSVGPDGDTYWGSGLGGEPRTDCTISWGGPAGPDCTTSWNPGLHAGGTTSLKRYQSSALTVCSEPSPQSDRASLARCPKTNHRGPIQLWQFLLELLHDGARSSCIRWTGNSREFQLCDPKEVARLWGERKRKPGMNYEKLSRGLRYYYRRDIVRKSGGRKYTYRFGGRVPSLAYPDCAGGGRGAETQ
An outline of the steps: as §1

The target in a further test is ETV1 (Homo sapiens, UniProt P50549 1-477). The method in brief:
as §1

Another test has as its target T10, ERF (Homo sapiens, UniProt P50548 1-548).
T10 sequence: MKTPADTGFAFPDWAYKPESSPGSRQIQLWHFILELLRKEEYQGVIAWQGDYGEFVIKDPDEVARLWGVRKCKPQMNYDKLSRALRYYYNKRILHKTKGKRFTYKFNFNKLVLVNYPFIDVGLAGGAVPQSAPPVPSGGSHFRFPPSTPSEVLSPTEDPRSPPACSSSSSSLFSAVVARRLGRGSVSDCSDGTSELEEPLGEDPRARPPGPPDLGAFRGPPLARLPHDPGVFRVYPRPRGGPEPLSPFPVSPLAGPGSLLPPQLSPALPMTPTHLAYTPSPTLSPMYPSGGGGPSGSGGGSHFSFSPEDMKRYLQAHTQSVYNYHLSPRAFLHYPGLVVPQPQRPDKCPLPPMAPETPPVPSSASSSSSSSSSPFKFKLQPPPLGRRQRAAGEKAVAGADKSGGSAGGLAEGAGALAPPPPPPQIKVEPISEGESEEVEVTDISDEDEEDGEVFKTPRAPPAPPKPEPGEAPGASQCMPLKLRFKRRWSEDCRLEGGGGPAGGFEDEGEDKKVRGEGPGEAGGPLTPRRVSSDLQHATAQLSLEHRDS
An outline of the steps: as §1

For another test, the target named is T11, ETV7 (Homo sapiens, UniProt Q9Y603 1-341).
T11 sequence: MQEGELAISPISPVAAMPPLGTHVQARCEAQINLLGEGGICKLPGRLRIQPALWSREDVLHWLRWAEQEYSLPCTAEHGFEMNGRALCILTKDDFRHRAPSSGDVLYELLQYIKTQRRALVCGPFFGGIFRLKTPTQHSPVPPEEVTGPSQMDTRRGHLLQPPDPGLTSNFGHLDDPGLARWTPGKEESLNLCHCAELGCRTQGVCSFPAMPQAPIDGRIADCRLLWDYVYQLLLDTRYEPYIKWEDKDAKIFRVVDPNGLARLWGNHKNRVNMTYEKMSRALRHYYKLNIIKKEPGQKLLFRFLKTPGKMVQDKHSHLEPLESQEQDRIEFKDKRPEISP
The method in brief:
as §1

Another test concerns the target T12, ETV3 (Homo sapiens, UniProt P41162-2 1-143).
T12 sequence: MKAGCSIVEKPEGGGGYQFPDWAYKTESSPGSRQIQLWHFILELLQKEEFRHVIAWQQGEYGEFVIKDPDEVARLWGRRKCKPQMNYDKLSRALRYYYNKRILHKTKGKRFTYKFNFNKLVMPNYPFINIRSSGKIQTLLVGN
An outline of the steps: as §1

In a further test the target is ETV6 (Homo sapiens, UniProt P41212 1-452). An outline of the steps:
as §1

Chain of ELF1 (P32519 whole entry): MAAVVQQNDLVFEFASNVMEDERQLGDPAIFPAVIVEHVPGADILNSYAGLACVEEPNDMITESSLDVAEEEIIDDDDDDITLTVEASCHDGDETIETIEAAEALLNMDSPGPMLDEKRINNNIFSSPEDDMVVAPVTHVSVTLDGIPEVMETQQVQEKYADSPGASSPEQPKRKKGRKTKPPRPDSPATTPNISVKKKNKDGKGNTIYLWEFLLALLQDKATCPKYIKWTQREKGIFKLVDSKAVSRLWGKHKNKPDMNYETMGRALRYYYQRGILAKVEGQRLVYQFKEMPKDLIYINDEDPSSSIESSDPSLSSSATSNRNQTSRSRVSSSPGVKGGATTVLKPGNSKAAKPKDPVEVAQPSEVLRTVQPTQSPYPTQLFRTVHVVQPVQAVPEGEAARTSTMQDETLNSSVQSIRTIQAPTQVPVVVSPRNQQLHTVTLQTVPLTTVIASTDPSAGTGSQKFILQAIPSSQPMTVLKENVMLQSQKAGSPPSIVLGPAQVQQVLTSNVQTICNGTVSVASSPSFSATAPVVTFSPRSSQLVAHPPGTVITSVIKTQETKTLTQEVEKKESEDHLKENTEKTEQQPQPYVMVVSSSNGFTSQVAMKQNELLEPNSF
Chain of ETV1 (P50549 whole entry): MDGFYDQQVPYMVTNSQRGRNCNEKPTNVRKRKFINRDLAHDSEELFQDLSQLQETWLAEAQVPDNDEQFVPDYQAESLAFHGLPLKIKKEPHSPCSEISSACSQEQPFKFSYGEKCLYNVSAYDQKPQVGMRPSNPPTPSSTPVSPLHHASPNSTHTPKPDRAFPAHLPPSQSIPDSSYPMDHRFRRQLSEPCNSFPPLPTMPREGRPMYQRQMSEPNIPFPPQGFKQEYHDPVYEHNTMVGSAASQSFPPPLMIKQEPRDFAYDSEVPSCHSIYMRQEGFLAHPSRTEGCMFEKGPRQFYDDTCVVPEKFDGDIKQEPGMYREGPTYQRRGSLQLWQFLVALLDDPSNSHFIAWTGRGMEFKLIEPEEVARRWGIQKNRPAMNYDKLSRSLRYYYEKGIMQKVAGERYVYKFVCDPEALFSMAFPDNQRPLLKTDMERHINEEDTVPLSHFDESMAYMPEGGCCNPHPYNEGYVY
Chain of ETV6 (P41212 whole entry): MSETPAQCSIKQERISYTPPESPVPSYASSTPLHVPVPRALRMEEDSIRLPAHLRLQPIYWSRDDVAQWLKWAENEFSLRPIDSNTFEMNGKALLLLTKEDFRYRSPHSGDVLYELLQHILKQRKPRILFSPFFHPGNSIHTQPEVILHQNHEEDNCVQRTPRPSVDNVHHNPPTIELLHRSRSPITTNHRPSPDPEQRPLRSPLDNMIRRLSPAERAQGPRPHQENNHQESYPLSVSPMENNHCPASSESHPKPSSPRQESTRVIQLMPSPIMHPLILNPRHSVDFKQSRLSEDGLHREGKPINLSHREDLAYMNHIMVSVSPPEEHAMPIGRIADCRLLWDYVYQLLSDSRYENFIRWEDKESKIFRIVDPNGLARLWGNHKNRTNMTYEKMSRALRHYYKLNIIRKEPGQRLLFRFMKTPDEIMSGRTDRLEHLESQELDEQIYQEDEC

Consider ACCACG, for which the binding signal in the test with FLI1 is 1.14 fold enrichment (6-mer frequency, TF over GST control); with ELK1, 1.16 fold enrichment (6-mer frequency, TF over GST control); with GABPA it was 1.09 fold enrichment (6-mer frequency, TF over GST control); in the test with ERG it was 1.06 fold enrichment (6-mer frequency, TF over GST control); with ELF1 it was 1.18 fold enrichment (6-mer frequency, TF over GST control); with EHF, 1.04 fold enrichment (6-mer frequency, TF over GST control). Also, the binding signal with SPIB was 1.04 fold enrichment (6-mer frequency, TF over GST control); in the test with ELK3, 1.08 fold enrichment (6-mer frequency, TF over GST control); with SPIC, 1.08 fold enrichment (6-mer frequency, TF over GST control); with ELF4 it was 1.05 fold enrichment (6-mer frequency, TF over GST control); with ELK4, 1.11 fold enrichment (6-mer frequency, TF over GST control); in the test with ETV2, 1.09 fold enrichment (6-mer frequency, TF over GST control). For the same sequence, the binding signal was 1.05 fold enrichment (6-mer frequency, TF over GST control) in the test with ETV1; 1.03 fold enrichment (6-mer frequency, TF over GST control) with ERF; 1.04 fold enrichment (6-mer frequency, TF over GST control) in the test with ETV7; 1.04 fold enrichment (6-mer frequency, TF over GST control) in the test with ETV3; 1.02 fold enrichment (6-mer frequency, TF over GST control) with ETV6.
